According to PubChem BioAssay AID1159580 (chemical genetic matrix, 2015):
About 2,000 (36%) of roughly 5,500 compounds were called active. Not shown: some 18% with an inconclusive outcome. No stated cut-off is given here; in the data, active means normalized growth mostly below about 0.91 (no sharp cut-off); inconclusive means no clear call, values can overlap the other calls; inactive means mostly above about 0.92. The list shows a part of the results.

Assay: chemical genetic growth profiling, strain panel (AID 1159580);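 further: tested at 20 µM; growth read once vehicle control cultures reached saturation at 30 °C; 1 = growth at the plate median or of vehicle wells; lower values mean less growth of the strain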
Settings: growth OD

Measured: normalized growth

COC(=O)C(C)c1ccc(C(=O)c2cccs2)cc1 (configuration not stated)
inactive: S. cerevisiae deletion strains, locus YJR075W, strain HOC1, hits give low values 1.07 | S. cerevisiae deletion strains, locus YKL009W, strain mrt4, hits give low values 0.905 | S. cerevisiae deletion strains, locus YKL068W, hits give low values 0.967 | S. cerevisiae deletion strains, locus YKL085W, strain MDH1 (second series), hits give low values 0.941 | S. cerevisiae deletion strains, locus YKL085W, strain MDH1, hits give low values 0.941 | S. cerevisiae deletion strains, locus YKL160W, strain elf1, hits give low values 1 | S. cerevisiae deletion strains, locus YKL190W, strain CNB1, hits give low values 0.997 | S. cerevisiae deletion strains, locus YKR001C, strain vps1, hits give low values 0.936 | S. cerevisiae deletion strains, locus YKR026C, strain gcn3, hits give low values 1 | S. cerevisiae deletion strains, locus YKR091W, strain srl3, hits give low values 1.01 | S. cerevisiae deletion strains, locus YLL001W, strain dnm1, hits give low values 1.01 | S. cerevisiae deletion strains, locus YLL026W, hits give low values 1.01 | S. cerevisiae deletion strains, locus YLL041C, strain sdh2, hits give low values 1.01 | S. cerevisiae deletion strains, locus YLR027C, strain aat2, hits give low values 1.01 | S. cerevisiae deletion strains, locus YLR039C, strain RIC1, hits give low values 0.862 | S. cerevisiae deletion strains, locus YLR058C, strain SHM2, hits give low values 0.989 | S. cerevisiae deletion strains, locus YLR102C, strain apc9, hits give low values 0.966 | S. cerevisiae deletion strains, locus YLR113W, strain HOG1, hits give low values 0.943 | S. cerevisiae deletion strains, locus YLR221C, strain rsa3, hits give low values 0.978 | S. cerevisiae deletion strains, locus YLR258W, strain gsy2, hits give low values 1.02 | S. cerevisiae deletion strains, locus YLR262C, strain YPT6 (second series), hits give low values 0.998 | S. cerevisiae deletion strains, locus YLR262C, strain YPT6, hits give low values 0.842 | S. cerevisiae deletion strains, locus YLR268W, strain sec22, hits give low values 0.956 | S. cerevisiae deletion strains, locus YLR320W, strain mms22, hits give low values 1.01 | S. cerevisiae deletion strains, locus YLR330W, strain CHS5, hits give low values 0.979 | S. cerevisiae deletion strains, locus YLR342W, strain FKS1 (second series), hits give low values 0.881 | S. cerevisiae deletion strains, locus YLR342W, strain FKS1, hits give low values 1.02 | S. cerevisiae deletion strains, locus YLR357W, strain rsc2, hits give low values 1.02 | S. cerevisiae deletion strains, locus YLR370C, strain arc18, hits give low values 1.01 | S. cerevisiae deletion strains, locus YLR371W, strain rom2, hits give low values 0.958 | S. cerevisiae deletion strains, locus YLR384C, strain iki3, hits give low values 1.01 | S. cerevisiae deletion strains, locus YLR418C, strain cdc73, hits give low values 1.06 | S. cerevisiae deletion strains, locus YML016C, strain PPZ1, hits give low values 0.993 | S. cerevisiae deletion strains, locus YML032C, strain rad52, hits give low values 0.934 | S. cerevisiae deletion strains, locus YML120C, strain ndi1, hits give low values 1.01 | S. cerevisiae deletion strains, locus YML124C, strain tub3, hits give low values 0.958 | S. cerevisiae deletion strains, locus YMR058W, strain fet3, hits give low values 1.01 | S. cerevisiae deletion strains, locus YMR078C, strain ctf18, hits give low values 0.934 | S. cerevisiae deletion strains, locus YMR125W, strain sto1, hits give low values 1.02 | S. cerevisiae deletion strains, locus YMR129W, hits give low values 1.01 | S. cerevisiae deletion strains, locus YMR205C, strain PFK2, hits give low values 1.01 | S. cerevisiae deletion strains, locus YMR223W, strain ubp8, hits give low values 0.913 | S. cerevisiae deletion strains, locus YMR231W, strain pep5, hits give low values 0.996 | S. cerevisiae deletion strains, locus YMR263W, strain SAP30, hits give low values 1.01 | S. cerevisiae deletion strains, locus YMR307W, strain GAS1, hits give low values 0.973 | S. cerevisiae deletion strains, locus YNL067W, strain RPL9B, hits give low values 0.988 | S. cerevisiae deletion strains, locus YNL071W, strain lat1, hits give low values 1.01 | S. cerevisiae deletion strains, locus YNL128W, strain TEP1, hits give low values 1.03 | S. cerevisiae deletion strains, locus YNL153C, strain GIM3, hits give low values 1.02 | S. cerevisiae deletion strains, locus YNL183C, strain NPR1, hits give low values 0.912 | S. cerevisiae deletion strains, locus YNL209W, strain ssb2, hits give low values 1.01 | S. cerevisiae deletion strains, locus YNL233W, strain BNI4, hits give low values 1.01 | S. cerevisiae deletion strains, locus YNL248C, strain rpa49, hits give low values 1 | S. cerevisiae deletion strains, locus YNL250W, strain rad50, hits give low values 0.976 | S. cerevisiae deletion strains, locus YNL271C, strain bni1, hits give low values 0.939 | S. cerevisiae deletion strains, locus YNL298W, strain CLA4, hits give low values 0.932 | S. cerevisiae deletion strains, locus YNL322C, strain KRE1 (second series), hits give low values 1.01 | S. cerevisiae deletion strains, locus YNL322C, strain KRE1, hits give low values 0.991 | S. cerevisiae deletion strains, locus YNR049C, strain mso1, hits give low values 1.02 | S. cerevisiae deletion strains, locus YNR052C, strain pop2, hits give low values 0.945 | S. cerevisiae deletion strains, locus YOL006C, strain TOP1, hits give low values 0.921 | S. cerevisiae deletion strains, locus YOL012C, strain htz1 2.2 | S. cerevisiae deletion strains, locus YOL147C, strain pex11, hits give low values 0.97 | S. cerevisiae deletion strains, locus YOR001W, strain rrp6, hits give low values 0.983 | S. cerevisiae deletion strains, locus YOR061W, strain CKA2, hits give low values 0.985 | S. cerevisiae deletion strains, locus YOR069W, strain VPS5, hits give low values 0.986 | S. cerevisiae deletion strains, locus YOR070C, strain gyp1, hits give low values 1.01 | S. cerevisiae deletion strains, locus YOR080W, strain dia2, hits give low values 1.02 | S. cerevisiae deletion strains, locus YOR083W, strain WHI5, hits give low values 1 | S. cerevisiae deletion strains, locus YOR106W, strain vam3, hits give low values 0.995 | S. cerevisiae deletion strains, locus YOR136W, strain idh2, hits give low values 0.959 | S. cerevisiae deletion strains, locus YOR144C, strain elg1, hits give low values 0.96 | S. cerevisiae deletion strains, locus YOR231W, strain MKK1, hits give low values 0.954 | S. cerevisiae deletion strains, locus YOR265W, strain rbl2, hits give low values 1 | S. cerevisiae deletion strains, locus YOR270C, strain vph1, hits give low values 0.969 | S. cerevisiae deletion strains, locus YOR290C, strain snf2, hits give low values 1 | S. cerevisiae deletion strains, locus YOR316C, strain cot1, hits give low values 0.97 | S. cerevisiae deletion strains, locus YPL051W, strain arl3, hits give low values 1 | S. cerevisiae deletion strains, locus YPL055C, strain LGE1, hits give low values 1.04 | S. cerevisiae deletion strains, locus YPL078C, strain atp4, hits give low values 1.01 | S. cerevisiae deletion strains, locus YPL106C, strain sse1, hits give low values 1.01 | S. cerevisiae deletion strains, locus YPL240C, strain hsp82, hits give low values 1.02 | S. cerevisiae deletion strains, locus YPL241C, strain CIN2, hits give low values 0.995 | S. cerevisiae deletion strains, locus YPL256C, strain CLN2, hits give low values 0.962 | S. cerevisiae deletion strains, locus YPR119W, strain clb2, hits give low values 0.971 | S. cerevisiae deletion strains, locus YPR141C, strain kar3, hits give low values 0.968 | S. cerevisiae deletion strains, locus YPR163C, strain tif3, hits give low values 0.95 | S. cerevisiae deletion strains, locus YPR167C, strain met16, hits give low values 0.967 | S. cerevisiae deletion strains, strain wtn01, hits give low values 0.982 | S. cerevisiae strains, strain wild type, hits give low values 0.983
active: S. cerevisiae deletion strains, locus YNL307C, strain MCK1, hits give low values 0.819 | S. cerevisiae deletion strains, locus YOR184W, strain ser1, hits give low values 0.747
